Screening data from PubChem BioAssay.
Sampled rows, rich in hits. Any-hit rate of the full collection: about 2.1%.
FUS suppressor: suppressors of FUS proteinopathy in yeast. S. cerevisiae FUS-expressing, growth rescue, OD600, 24 h. Potency, µM (titrated, usually from 76.6 µM), most hits filed as activators. hit rate 0.24% among 390,000;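 also: plate controls were DMSO vehicle for no effect and reference control for full effect; nearly all actives have a fitted effect of over 55% in size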
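Cultures pregrown in 2.5% raffinose medium are shifted to minimal medium containing 2% galactose to express toxic FUS. Compounds are tested at several concentrations. After 24hr at 30C, growth is quantified at 600 nm absorbance.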
aSyn yeast inh: inhibitors of alpha-synuclein toxicity in yeast. Potency, µM (top dose mostly 46.1 µM), without a hit: top-dose growth rescue (activation), actives largely listed as activators. AID 652106. Yeast expressing alpha-synuclein, growth rescue, BacTiter-Glo, 24 h. hit rate 0.14% among 370,000; also: % of control where 0% means no effect; nearly all actives have a fitted effect of over 65% in size
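Readout is rescue of growth in alpha-synuclein-expressing yeast, so inhibitors of toxicity appear as activators. Growth after 24 hr at 30 deg C in galactose medium is quantified by luminescence.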
TDP43 rescue: rescues yeast growth from TDP-43 toxicity | TDP-43 expressing yeast growth rescue, BacTiter-Glo, 24 h | Potency, µM (doses to about 46.1 µM), for inactives: at the highest dose growth rescue (activation), usual class: activators | hit rate 1.8% among 410,000 | AID 652104; also: % of control where 0% means no effect; nearly all actives have a fitted effect of over 50% in size
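Cell-based yeast growth screen: TDP-43 expression induced in galactose, inoculum OD600=0.02 after raffinose pregrowth to mid-log. Read-out BacTiter-Glo luminescence at 24 hr, 30 deg C; inhibition of toxicity seen as signal increase.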
Abeta yeast res: A-beta toxicity reversal in yeast; yeast expressing A-beta42, growth rescue, OD600, 48 h; response scale: 0% DMSO, 100% iron-clioquinol control; Potency, µM (top dose mostly 46.1 µM), most hits filed as activators; hit rate 0.063% among 410,000; also: nearly all actives have a fitted effect of over 55% in size
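Growth rescue measured by 600 nm absorbance after 48 h yeast culture at 30 C with compound. Values normalized between DMSO and an equimolar ferric chloride plus clioquinol control.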
The depositor's hits bear a star; i = inactive; ? = inconclusive; . = not tested or not shown; ! = not confirmed by another sample; [ ] = dose if it differs, or a comment. Calls follow the shape of the dose curve; as a rule, active = well fitted curve in the direction sought with a large enough effect; inconclusive = small, poorly fitted or top-dose-only effect, or another doubt; inactive = no such curve, though single readings can be large; an effect the other way counts as inactive or inconclusive. Potency is read from the fitted curve at half-maximal effect.

SMILES | FUS suppressor | aSyn yeast inh | TDP43 rescue | Abeta yeast res
COc1cccc(C(=O)Nc2cc(NC(=O)c3cccs3)ccc2C)c1OC | i | -10% | 11µM* | i
CCCCOc1ccc(C(=O)Oc2ccc(C)nc2)cc1 | i | -13% | -8% | i
CCNc1nc(NCC)nc(OCCOC(=O)c2ccccc2)n1 | i | -2% | ? | i
CCCCNC(=O)O[C@H]1CC[C@@]23CCCN2C(=O)CCC[C@H]3[C@H]1CCC | i | . | . | .
C[C@]12CCC3c4ccc(O)cc4CCC3C1CC/C2=N\N (stereo partly specified) | i | 1% | ? | i
NS(=O)(=O)c1ccc(NC(=O)CSc2nc3ccccc3c(=O)n2-c2ccc(Br)cc2)cc1 | i | . | . | .
CCCCCC(=O)NC(=S)Nc1cccc(C(C)=O)c1 | i | 4% | -14%[0.397 µM] | 8.9µM*
O=C(Oc1ccccc1/C=C\C(=O)c1cc2ccccc2o1)c1cccc(F)c1 | i | 1% | ? | i
O=C(COC(=O)/C=C/c1ccc(F)cc1)NCc1ccc2c(c1)OCO2 | i | -6% | -12% | i
CNC(=O)c1ccc(-c2sc3nc(N4CCOCC4)c4c(c3c2N)CC(C)(C)OC4)o1 | i | -2% | 17% | i
Cc1ccc(-c2nc(CCNC(=O)C(=O)Nc3ccc(C)c(Cl)c3)cs2)cc1 | i | . | 14% | i
CCN1C(=O)[C@H]2[C@@H](c3ccc(C)cc3)N3C(=O)N(c4cccc(Br)c4)C(=O)[C@@]3(Cc3ccccc3)[C@H]2C1=O | 35µM* | -2% | -10% | i
COc1ccc(-n2cc(-c3ccccc3)[nH]c2=S)c(OC)c1 | i | 1% | 5% | i
CNc1cc(C(=O)O)nc2ccccc12 | . | 7% | . | .
Cc1ccc(-c2nc(C(=O)Nc3cccc(C#N)c3)c3n2CCCCC3)cc1 | i | 0% | 1% | i
CCOC(=O)/C(C#N)=C/c1c(OCC)n(CC)c2ccccc12 | . | 9% | 13µM* | i
O=C1C(Cl)=C(Nc2ccccc2O)C(=O)N1c1ccccc1 | i | -1% | 35µM* | i
O=C(NC1CCCCC1)c1ccc(-c2ccccc2F)o1 | . | 1% | 13µM* | i
CCOc1ccc(C(=O)NC(=S)Nc2ccccc2N2CCCCC2)cc1[N+](=O)[O-] | i | -2% | 22% | i
Cc1ccc(NC(=O)CSCc2cnn(-c3ccccc3)c2-n2cccc2)c(Cl)c1 | i | . | 15% | i
CSc1ccccc1NC(=O)COC(=O)/C=C/c1ccco1 | i | 1% | 5µM* | i
O=c1c2ccccc2nnn1CSc1ccc2c(c1)OCCO2 | i | ? | 11µM* | i
O=C1[C@@H](C2CC2)[C@@H]2c3ccccc3C=NN2[C@@H]2c3ccccc3C=NN12 | i | . | . | .
CCOc1ccccc1NC(=O)c1cccc2ccccc12 | i | -1% | 7.9µM* | i
CCOC(=O)C1CCCN(C(=O)c2cc(-c3ccccc3)cs2)CC1 (stereo unspecified) | i | -5% | 18µM* | i
SMILES | FUS suppressor | aSyn yeast inh | TDP43 rescue | Abeta yeast res
Cc1cc(N2CCCCC2)n2ncc(-c3ccc(Cl)cc3)c2n1 | 11µM* | -8% | 14µM* | i
COc1cccc(NC(=O)c2cnsn2)c1 | i | . | 13µM* | i
COC(=O)Oc1ccc(/C=C/C(=O)OC(C)C)cc1OC(=O)OC | i | -12% | 14µM* | i
CCCCCC(=O)NNC(=S)NC(=O)c1ccc([N+](=O)[O-])cc1 | i | 22µM* | -7%[9.22 µM] | ?
CC1c2cc3c(cc2CCN1C(=O)c1cccc(Cl)c1)OCCCO3 (stereo unspecified) | i | 0% | 13µM* | i
CCN(CC)C(=O)CSc1nc2ccc(NC(=O)CSc3nccn3C)cc2s1 | i | 2% | -7% | i
CCOc1ccc2nc(N3C(=O)C(O)=C(C(=O)c4ccco4)C3c3ccco3)sc2c1 (stereo unspecified) | i | -9% | -7% | i
Cc1cc(=O)oc2cc(O)ccc12 | i | -8% | 12% | i
c1ccc(Cc2nn3c(Cn4nnc5ccccc54)nnc3s2)cc1 | i | -19% | -5% | i
COc1ccc(/C=C(\C#N)c2nc3ccccc3n2C)c(OC)c1 | i | . | 20µM* | i
CCOc1ccc2c(c1)-c1c(ssc1=S)C(C)(C)N2 | i | 1% | 22µM* | i
C/C(=N\NC(=S)NCc1ccccc1)c1ccco1 | i | -12% | ? | 11µM*
COc1ccc(Nc2ccc(C(=O)O)cc2[N+](=O)[O-])cc1 | i | 4% | ? | i
O=C(OCc1ccccc1F)c1cc([N+](=O)[O-])ccc1N1CCOCC1 | . | 5% | 35µM* | i
NC(=O)c1c(N)[nH]c(C(=O)c2ccccc2)c1-c1cccc2ccccc12 | i | . | . | .
O=C(COc1ccccc1C(=O)Nc1cccnc1)Nc1ccc(Br)cc1 | . | -3% | . | .
Nn1c(SCC(=O)Nc2ccccc2-c2ccccc2)nnc1-c1n[nH]c2c1CCC2 | i | . | . | .
CC[C@]12c3[nH]c4ccccc4c3CCN1C(=O)C(CC(=O)NC/C=C(\C)CCC=C(C)C)C[C@@H]2C(=O)N1CCN(C(=O)C2CC2)CC1 (stereo partly specified) | 18µM* | -10% | 0% | i
CCCCc1ccc(NC(=S)NCc2cccc(OC)c2)cc1 | i | -17% | -6%[0.397 µM] | 10µM*
Cc1cc(Cl)ccc1OCC(=O)Nc1cccc(-c2nc3ccccc3o2)c1 | . | 0% | . | .
O=C(COc1ccccc1)Nc1nc(-c2cccnc2)cs1 | ? | -8% | 10µM* | i
Cc1cc(C(=O)O[C@@H]2CCC[C@]3(C(=O)N(Cc4ccccc4)c4ccccc43)[C@H]2NC(=O)CCc2ccccc2)no1 | i | . | . | .
CC(C)CNC(=O)OCc1cn(Cc2ccccc2C(F)(F)F)nn1 | i | . | . | .
O=C(Nc1ccc(Cl)cc1Cl)Nn1cnnc1 | i | -1% | 1% | i
CCOC(=O)c1cc(C)n(CC2CCC(C(=O)Nc3cccc(C)c3)CC2)c1C (stereo unspecified) | ? | . | 14% | i
CC(Sc1nnnn1-c1ccccc1)C(=O)Nc1ccc(N2CCN(C)CC2)cc1 (stereo unspecified) | i | 0% | 7% | i
Cc1cccc(OCC(=O)N2CCN(c3nnc(-c4ccccc4)c4ccccc34)CC2)c1 | i | 2% | 25µM* | ?
CCN1C(=O)[C@@H]2[C@@H](c3ccc(SC4CCCCC4)c(OC)c3)N3CCCC[C@@]3(C(=O)OC)[C@@H]2C1=O | 5µM* | -1% | -22% | i
